PubChem BioAssay AID1159506 (National Center for Advancing Translational Sciences (NCATS), 2015)
Whole data set: some 59,000 sequences, median the read-out near -0.00055, cut for the lowest 2% near -2. The entries come from a sample that favours the lowest values as a whole.

Assay: Identification of proteins required for the processing of the EWS-FLI1 nascent transcript;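 also: robust z of luciferase light less the median z of siRNAs with the same seed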
Details: TC32 Ewing sarcoma NR0B1-luc vs CMV-luc (EWS-FLI1 target promoter against control promoter), 48 h; screened at 20 nM (by protocol)
Summary of the method: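 Genome-wide siRNA screen (Ambion v4.1, three siRNAs per gene, 20 nM final, RNAiMax) in Ewing sarcoma TC32 cells carrying NR0B1-promoter or CMV-promoter luciferase; OneGlo luciferase read 48 h post-transfection. Data normalized, z-score-MAD transformed and seed-adjusted.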

Row | Sequence | seed-corrected z-score
1 | UAGAGGACCUUCAUGUUGU against THY1 | 0.624
2 | UUAUUUAUCUGAGUUGUGA against NFIA-AS1 | -2.52
3 | AUCCCGACAAUCACCUUCC against DPAGT1 | -0.101
4 | UUUGUGCCCUGCGUUUAUC against KCND3 | -0.731
5 | AUUGUAAUCGCGAAUAUCC against MESDC2 | 0.809
6 | UCUCCUGUAACAGACUCUG against ERICH1 | 0.83
7 | UGCUAUAGCACCAACAGCC against CLCN5 | -2.8
8 | UUAAUUGCUAUGUUGUUGG against NFS1 | -0.476
9 | UCAGGUAGCAGAGUACUGC against IL22RA1 | -0.631
10 | UUGUGCACCACGAGCAUGG against B3GNT7 | -1.07
11 | UCAGUUCUUGCAGUGCACC against FAM212B | -0.229
12 | UCGCUUGCAAAUAAUCUGC against ULK2 | -0.141
13 | UUGCGUUCCACAUGUUGAC against PRDM7 | -9.3
14 | AUUGUAUACAGCGAGUUCU against GP1BA | 0.181
15 | AAACUUGCGAUCUCAUAUG against FBXW12 | -0.183
16 | UGUUUUUGAAGUUAGAUCU against LOC728999 | 1.08
17 | UCGCUUCCCAGAAUUGCUG against GPR65 | 1.15
18 | UUUAUCAUUAGGGCUAGGG against DHRS4L1 | 0.864
19 | UUAGUGGUCAUGGGCUUCC against GTF2F1 | -0.176
20 | UUCAAAGUAUCGUUCUUUC against PANX3 | 1.35
21 | UUCAUAUACAGCACAAUAC against CD58 | 1.5
22 | UAUCCAACUAUCUAAACUG against TMEM184C | -16.9

Row | Sequence | seed-corrected z-score
23 | UGAAGGAAGAAUCGUCGCC against PTHLH | -0.782
24 | UUCCUUCCAGGACAUGAGC against MIR503HG | -2.21
25 | UUUUGAUUGAGAGGAUCGU against MBD2 | 0.911
26 | AAACUGGUAAUAUGAAUUC against IQSEC2 | 1.31
27 | UUGCGAUGGAAAGACAUGU against CD5 | 0.451
28 | UCACAUGCAUCAAUUUUCG against NDUFB5 | 0.331
29 | UUAGCAUUCCUGGAAUCCG against EIF5B | -2.11
30 | UACAGAUCCGCGAUGUACU against RCN3 | 0.823
31 | AUCCUUGAAAGCCUCAUAC against XPR1 | 0.211
32 | UUCUGGAUAAACAUAUUCC against MCU | -0.133
33 | AGACUGAUGGUAGUGGUGG against PRRT1 | -0.57
34 | UGGUUAGCAAUGCAUAUUC against SV2C | 0.364
35 | UUCACCAUGACAGCCGAAG against RPL37AP8 | -0.494
36 | UGACUGUUCACGGAAUUCU against TGM3 | -0.755
37 | UAAGCGAUCCAUAUCAAAC against PROX1 | 0.491
38 | UCAUCAUCAAUCACGGACG against BAP1 | -2.03
39 | UUUAAGGCAUCAUCUAGAC against DHFR | -0.615
40 | UUCGUUCACGGCUAUGACC against CHL1 | 0.202
41 | UAAUAUAUUGUCCAUUUAC against OSTC | 0.401
42 | UUCUUCAUGCGCAGUGUGG against INF2 | 0.288
43 | UUCGAUGAAAUGAUUUUCC against ZNF418 | 0.719
44 | UCCAUAGCAGGAUUAUUGC against ACSL4 | -4.37

Row | Sequence | seed-corrected z-score
45 | AAUCUAUAACUCUUUGACC against MKKS | -0.508
46 | UCUUUGCAAAGGGUAUGCC against IL17RE | -2.02
47 | UGUCUUUGUAGGCAGCUGG against CLDN14 | -2.18
48 | UUCUCAAACACCUUCUUCC against QTRT1 | -0.0367
49 | UAGGGUGAGUCAAUAAUGG against CSTF2T | -0.0525
50 | UAAACAAUACGUCAGUGCC against OR51T1 | -0.809
51 | UCGGUGUUCACGUAGCCCU against SYNGR3 | -0.68
52 | UUUGCUAUAAUCCACCUCC against IK | -3.11
53 | AUUGUAUCCUGCUGAGUCC against FOXJ2 | -0.984
54 | UUUGUGACCAGCAAUCUGC against PLA2G2F | -0.775
55 | AUACGAUAAAUAGCAGCUG against OR2D2 | -0.266
56 | UUCUCGAUGCGGUCCAUCC against RILPL1 | 1.36
57 | UCUUCGUCCACUCUGAAUC against NMU | -2.29
58 | UUUGAUAGAGGUGCGGACG against OR6F1 | -0.169
59 | UUUCCUCUUAGUCAACUUC against CHIC1 | -0.602
60 | UGGAAUAUGACUCUUUGCC against STRA8 | -0.991
61 | UCAACUUCCAUGAUUUUCC against IGF2BP2 | -0.332
62 | ACCGUGUUCAGAUAGCCUG against RACK1 | -1.01
63 | UUCUAUCAAAUAUCCUUUG against LOC400940 | -0.132
64 | UGAAUGUCUUGCGAUUUGC against CADM2 | 0.122
65 | AAUCCCAAAACCUUCUCGC against TPRG1L | -2.07
66 | UUCGCAAUGUUGGUUCACC against TEX15 | -0.211

Row | Sequence | seed-corrected z-score
67 | UAGGUGAAGAUCUUGUUUC against COMMD10 | -0.785
68 | UAUAAGUUUCCUCCCAUGC against TM6SF1 | 0.269
69 | UGCUUUGCAAUGAUCUCUC against HNRNPM | -2.32
70 | UUAGCUGCAUGAUACCAGG against FAM151B | -2.3
71 | AAAGCCAGGAGUUCCGCUG against GNG8 | -0.7
72 | UGGGUAUACAGUCAUCAUC against SLC38A9 | -2.9
73 | UCUGAUGUAAUUUCCAGUU against AARD | 0.424
74 | UAAGUUUUGAGGAUAGGUG against ZNF117 | 0.415
75 | UACUCGGUAAAUGUACUGG against ADH7 | 0.328
76 | UUGGGAUUCAGGUUCCGCU against TCF3 | -0.377
77 | UAACUGUUUAGCGAUGUCC against TBC1D1 | -2.09
78 | UAUUUAGCAAUGCAGAACU against RPP25L | 0.342
79 | AGAGUUGUUGUCAUCUUCC against CACNA1S | -0.313
80 | UUUGUUGGGUCUAAGAUUG against RAB23 | -0.849
81 | AUCUUUCCCAGGUUUUUCG against ZNF669 | -2.19
82 | AAACACUCCACUGAUGUGC against IFT140 | -0.256
83 | UUUGGUGCAAAGUCCAUGC against SKIV2L | -2.51
84 | UAUGGUGUUGAGCUCAGCG against SLC12A3 | 0.228
85 | AAUAUGUCGUUGUAAGUGC against ZNF644 | -0.209
86 | UUAUCGAUGUCUUCGUGCC against GCK | -0.301
87 | UUAGUUGAGGGUGAUCCCG against MXRA5 | 0.422
88 | UUAGUUCGUUCCUCUGUGC against PSMC5 | 1.1

Row | Sequence | seed-corrected z-score
89 | UCUGGAAUUUGACUGCUCG against RPL24 | -0.838
90 | UGUGGUUCAACAAGAAGCU against CD177 | -1.65
91 | UAUGGACCCAUCAUACUGG against CADM4 | 0.833
92 | UCACGUGUAAAGGAUCACG against RTN4IP1 | 0.0887
93 | UUCCGUAAUGUUGCGCAUG against CORO6 | 0.106
94 | UAGGUGUGCAUCAUAGUAA against C11orf94 | -0.539
95 | UGUACUGUCAGACUAAUGC against MRGPRX3 | -0.749
96 | AAUCUAACAAAUGAAGGUG against EIF2A | 0.719
97 | UCAUCCUCCAGGAUCAUGG against ZSCAN2 | -0.868
98 | ACCUUGAUGGUUUUUGAUG against LOC649294 | 0.0918
99 | AAACUCUUUAGGAAAGAUG against POLR2D | -0.98
100 | AGUUUAUACAUUCUUUUCC against SPTLC1 | -0.145
101 | UAGAGGAUAAUGUUCUCGG against ABHD17C | -12.1
102 | UUUCUUAACUGAGUUCCUC against BMF | -0.0574
103 | UUCAAAUCCCUAUUAAAGC against ARFIP1 | 0.962
104 | UAGUUGUUCAGCGAGGUCC against CEP250 | -0.0255
105 | UUUGUGAUCUUGGUGAGGU against SHBG | -0.0288
106 | UUGAUCAACAUAAUCAAGC against ASB14 | -0.125
107 | UUUCAUAUGUGAAUCCUCC against TCN2 | 0.641
108 | UGUUUAUUAGAAGUGACUC against FOLR2 | -0.238
109 | UAAACAGGCACGAAGCUUC against RPAIN | -0.43
110 | AAAGUUGGAAUACCGAGGU against C15orf61 | 0.00537

Row | Sequence | seed-corrected z-score
111 | UCACUGUCGCCGUCAAAGC against CCKBR | -2.68
112 | ACUCCAAUCAGUACAGUCC against NUP210L | -0.264
113 | UCUUUCUUUAGUCUGAGUG against NMUR2 | 0.78
114 | UUUCUGACCACGUCUAGCA against PEX11B | 0.368
115 | AGUUCGAUUAGCUAAGGCC against SYNRG | -0.0555
116 | AAAGUUUCACUCUUUCUGG against TPT1P8 | -0.645
117 | UCUGUAACCUUGGUAAGGC against C10orf2 | 0.0621
118 | UCUCUGUAUCGUAUGGUGG against NTN4 | -0.868
119 | AAUCUCACAGGUGAAGUGG against OR2S2 | -0.14
120 | UUGGGUAAAAGACAGUUGA against TKT | -0.555
121 | UGUCUCUCAGGCAACAGGC against PROP1 | -0.922
122 | UGUUUUACAAGCAAUGUCC against TEX19 | -2.08
123 | AUCUUUAACCCGAAAGGUC against STRC | -3.57
124 | UUGUGGUUCUCGGAUACGC against CDH15 | -0.955
125 | UCUUUUUGUAGGUCUCUGC against RCN3 | -3.02
126 | UACAGUCAAAGCUCCGUUC against GFI1 | 1.42
127 | AAACUGACCAUUCACUACC against DCAF12 | -10.7
128 | UAGGCAUCCGUAUCCCUGC against FAM131B | 0.847
129 | UCUGUAACAUGCGGAGUUC against M1AP | -0.631
130 | AUAUGUUUACUACCGGUGC against CYP4Z1 | -0.0519
131 | AAUGAUCCCACAGAUAUCA against IKZF1 | 0.796
132 | AAAGCUGCGUCUUGUCUCG against LDLRAD2 | -3.83
